High-throughput results: PubChem BioAssay, Sanford-Burnham Center for Chemical Genomics
This is a sample that favours compounds with a hit; in the whole collection about 31% have one here.
CYP2C19 act: increases human CYP2C19 enzyme activity. 96,000 tested, under 10 active. AID 1025. activation factor at 5 µM. recombinant CYP2C19, luciferin-H EGE luminescence; active compounds read high; 0 = fully inhibited enzyme, 1 = untreated enzyme. P33261;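 active means activation factor of at least 2 at 5 µM in the primary screen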;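 further: 0 = wells with 2.5 mM tranylcypromine and 1 = vehicle-only wells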
CYP2C19 inhib: human CYP2C19 inhibition | CYP2C19 Supersomes, luciferin-H EGE luminescence, 30 min | hit rate 21% among 96,000 | inhibition, % at 5 µM;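 active means CYP2C19 inhibition above a set limit at 5 µM in the primary screen, cut at about 50% in these data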;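 further: plate controls were negative control wells for no effect and 2.5 mM tranylcypromine positive control for full effect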
CYP2C9 activ: CYP2C9 (human) activation | P11712 | recombinant CYP2C9, luciferin-H conversion, luminescence; active compounds read high; factor 1 = untreated enzyme, 0 = blocked | activation factor at 5 µM | hit rate 1.4% among 96,000 | AID 1024;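 active means activation factor of 2 or more for CYP2C9 at a 5 µM dose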;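 further: 0 = sulfaphenazole-blocked wells and 1 = vehicle-only wells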
Target sequence (P11712 whole entry, looked up): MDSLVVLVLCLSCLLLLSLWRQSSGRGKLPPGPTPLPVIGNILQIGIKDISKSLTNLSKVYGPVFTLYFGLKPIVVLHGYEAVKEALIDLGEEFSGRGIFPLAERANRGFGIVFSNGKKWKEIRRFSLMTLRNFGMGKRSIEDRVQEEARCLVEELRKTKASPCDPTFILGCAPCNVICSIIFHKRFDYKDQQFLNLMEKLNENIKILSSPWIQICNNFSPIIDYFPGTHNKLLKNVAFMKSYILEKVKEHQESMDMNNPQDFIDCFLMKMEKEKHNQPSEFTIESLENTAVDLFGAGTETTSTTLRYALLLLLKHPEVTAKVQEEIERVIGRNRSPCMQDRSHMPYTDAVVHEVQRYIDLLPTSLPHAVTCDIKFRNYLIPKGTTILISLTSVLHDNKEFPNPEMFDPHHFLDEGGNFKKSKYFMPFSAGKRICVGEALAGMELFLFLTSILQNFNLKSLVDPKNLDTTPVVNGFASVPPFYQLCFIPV
PLAP act: activates human placental alkaline phosphatase; P05187; purified PLAP enzyme, luminescent substrate read-out; active compounds read high; AID 696; hit rate 1.2% among 96,000; activation fold at 20 µM; in the data active means activation fold above about 2
CYP2C9 inhib: human CYP2C9 inhibition; CYP2C9 Supersomes, luciferin-H conversion, luminescence; inhibition, % at 5 µM; hit rate 20% among 96,000;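 active means blocking of liver enzyme CYP2C9 beyond about 50% at 5 µM, limit read from the data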
* hit, by the source's call.

SMILES	CYP2C19 act	CYP2C19 inhib	CYP2C9 activ	PLAP act	CYP2C9 inhib
C=CCn1c(CC(=O)OC)csc1=Nc1ccc(C(C)=O)cc1	0.2	78.0*	0.6	1.4	43.1
O=C(O)CCC(=O)N1CCN(c2nc(-c3ccccc3Cl)c3cc(Br)ccc3n2)CC1	0.8	22.3	1	1.5	-3.7
CC(C)CNC(=S)NC1CC2CCCC(C1)N2Cc1cccs1 (stereo unspecified)	0.6	39.2	1	1.3	-2.8
Cc1ccc(-c2c(C)sc(=NC(=O)c3ccco3)n2C)cc1	0.8	21.2	0.2	1.2	76.6*
Cc1ccc(-c2cc(C(=O)N3CCN(C(=O)c4ccco4)CC3)no2)cc1	0.2	78.5*	0.5	0.9	53.6*
COC(=O)CSC1=C(C#N)C(c2ccc(Cl)cc2)C(C(=O)OC)C(=O)N1 (stereo unspecified)	0.4	60.8*	0.6	1	44.2
O=C(CS(=O)(=O)c1c[nH]c2ccccc12)N1CCCCC1	0.4	63.7*	1.1	1.1	-10.1
CC(C)CC(=O)O/N=C1\C(=O)N(c2ccccc2)c2ccccc21	0.9	11.0	0.8	1	17.0
Cc1ccc(C(=O)/C=C/c2c[nH]c3ccccc23)cc1	0.3	67.9*	0.3	1	68.6*
CCOC12NC(=O)CC(=O)N1C(c1ccccc1)=CS2 (stereo unspecified)	0.7	25.7	0.8	1.4	19.8
COc1cc(CNCCO)ccc1OCC(=O)Nc1ccc(Br)cc1	0.8	19.1	0.9	1.2	14.2
COc1ccc(OC)c2sc(NC(=O)c3ccc(S(=O)(=O)N(C)C)cc3)nc12	1	-2.2	1	1	1.3
CCC(C)NS(=O)(=O)c1ccc(OCC(=O)NCC2CCCO2)cc1 (stereo unspecified)	0.8	15.8	0.9	0.9	10.9
CC(C)NC(=O)C12CC3CC(C1)CC(n1cnc(Cl)n1)(C3)C2	0.8	15.7	0.9	0.8	10.6
C=C(C)COc1ccc(-c2nc(N)ncc2Oc2ccccc2OC)c(O)c1	0.8	24.2	0.7	1	29.6
CCOCC(=O)Nc1nnc(C2CCCCC2)s1	1	-2.6	1	0.9	3.2
CCOc1ccc(N=Nc2c(=O)[nH]n3c(=O)cc(C)[nH]c23)cc1	0.4	63.3*	0.7	1.5	31.4
CN(C)c1ccc(C2OC(=O)C(C)(C)C(=O)C2(C)C)cc1 (stereo unspecified)	0.9	14.5	1	1.2	1.3
Cc1ccccc1-n1c(C)nnc1SCC(=O)NCC1CCCO1 (stereo unspecified)	0.9	10.0	1.6	1	-55.2
Cc1cc(C)c(C(N)=O)c(NC(=O)Nc2ccccc2Cl)n1	1	2.1	0.8	0.9	16.2
CSc1ccccc1C(=O)Nc1cccc(N(C)S(C)(=O)=O)c1	0.7	27.3	0.7	0.9	33.8
CC1(C)NC(=O)N(CC(O)COc2ccc(-c3ccccc3)cc2)C1=O (stereo unspecified)	0.6	44.5	0.9	1.1	12.7
O=C(Nc1nnc(COc2ccc(Cl)cc2)s1)c1cccs1	0.8	22.0	0.5	1.3	54.6*
C=CCn1c(-c2cccc(Cl)c2)n[nH]c1=S	0.5	48.9	0.9	1	11.5
CC(C)OC(=O)C1=C2SCC(=O)N2C(N)=C(C#N)C1	0.2	76.3*	0.9	0.9	5.5
SMILES	CYP2C19 act	CYP2C19 inhib	CYP2C9 activ	PLAP act	CYP2C9 inhib
COc1ccc(NCC(=O)Nc2ccccc2C#N)cc1Cl	0.1	94.9*	0.4	1.2	59.0*
O=C(NC(C(=O)O)c1ccccc1)c1ccccc1 (stereo unspecified)	1	-0.5	1	1.1	-1.9
c1ccc2c(c1)nc1n2CCS1	0.4	62.5*	1.2	1	-19.4
Cc1ccc(CNC(=O)c2cccc(OCc3c(C)noc3C)c2)cc1	0.4	57.5*	0.7	1.1	29.4
Cc1ccc(-c2nn3c(C)nnc3c3ccccc23)cc1S(=O)(=O)NC(C)c1ccccc1 (stereo unspecified)	0.5	50.2*	0.3	1.3	72.8*
CCCC(=O)C1=C(O)C(C(=O)OC)C(C)(C)CC1=Nc1ccncc1 (stereo unspecified)	0.1	89.7*	0.4	1.4	60.7*
CCOC(=O)c1c(C)n(CC(COC(C)=O)OC(C)=O)c2ccc(OC(C)=O)cc12 (stereo unspecified)	0.6	41.7	0.6	1.5	35.8
CCOC(=O)C1CCN(C(=O)Cn2cc(C(=O)c3ccco3)c3ccccc32)CC1	1	2.9	1	0.9	0.2
Cc1ccc(NC(=O)CSc2nnc(C3CCCCC3)n2N)cc1F	0.2	84.7*	0.3	0.9	71.7*
CC(C)NS(=O)(=O)c1ccc(OCC(=O)Nc2ccc3c(c2)OCO3)c(Cl)c1	0.9	13.4	0.9	0.9	13.9
C=COC(=O)CSc1snc(SCC(=O)OC)c1C#N	0.9	5.1	0.9	0.9	14.9
CSc1nc(-c2ccco2)cc(-c2ccccc2)c1C#N	0.8	24.6	0.3	0.9	65.7*
Cc1ccc(S(=O)(=O)N2CCOCC2)cc1NC(=O)c1cc2c(s1)CCC2	0.5	51.9*	0.4	1.7	63.8*
NC(=S)NNc1cc(Cl)cc(Cl)c1	0.8	19.5	0.7	0.8	30.9
O=C(CSc1nc2ccccc2[nH]1)N1CCN(S(=O)(=O)c2ccc(Cl)cc2)CC1	0.9	8.1	0.8	2*	18.0
O=C(Cc1ccc(Cl)cc1)Nc1ccccc1CO	0.4	55.0*	0.9	0.9	6.4
COC(=O)Nc1nnc(Cc2ccc(Cl)cc2)s1	0.5	48.1	0.7	1	28.2
O=C(COc1ccccc1Cl)N1CCN(c2ccc([N+](=O)[O-])c(N3CCCCC3)c2)CC1	0.4	59.1*	0.2	0.9	84.2*
COc1cc(C(=O)NCc2ccc3c(c2)OCO3)ccc1OCc1c(C)noc1C	1	4.6	0.6	1	37.9
O=C(NCCN1CCN(Cc2ccccc2Cl)CC1)Nc1ccccc1	1	-1.1	0.5	0.8	48.1
Cc1ccc(C2CC(=O)NC(SCc3ccccc3)=C2C#N)o1 (stereo unspecified)	0.7	34.3	0.5	0.7	52.7*
O=C1NN=C(c2ccc(Cl)cc2)CC1c1cccc(Cl)c1 (stereo unspecified)	0.3	67.6*	0.8	1.3	18.4
COc1ccc(OCC(=O)Nc2ccccc2OC(F)F)cc1	0.5	48.9	1	0.8	4.7
CCOc1cc(C2CC(=O)NC3=C2C(=O)C(C(=O)OC)C(C)C3)cc(Br)c1O (stereo unspecified)	0.7	26.3	0.8	1	23.4
COc1ccccc1-c1cn(S(=O)(=O)c2ccc(C)cc2)nc1N	0.8	16.0	0.4	0.8	56.2*
